The target of experiment [1] is Rap guanine nucleotide exchange factor 3 (Homo sapiens) (UniProt O95398). The experiment is described as follows: Confirmatory qHTS for agonist of cAMP-regulated guanine nucleotide exchange factor 3 (EPAC1) (AID 1645881).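 Note: EPAC1 catalysed release of BODIPY-GDP from Rap1B seen as fluorescence loss; 100% = effect of cAMP agonist control; nearly all actives have a fitted effect of over 75% in size.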
Experiment [2] deals with Rap guanine nucleotide exchange factor 4 (Homo sapiens) (UniProt Q8WZA2). Kind of experiment: Confirmatory qHTS for agonist of cAMP-regulated guanine nucleotide exchange factor 4 (EPAC2) (AID 1645884).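 Note: nucleotide exchange releases bodipy-GDP from Rap1 and this lowers its fluorescence; % is set by controls: 0 for no effect and ±100 for the full control effect; nearly all actives have a fitted effect of over 65% in size.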
Chain of Rap guanine nucleotide exchange factor 4 (Homo sapiens) (Q8WZA2 whole entry, looked up): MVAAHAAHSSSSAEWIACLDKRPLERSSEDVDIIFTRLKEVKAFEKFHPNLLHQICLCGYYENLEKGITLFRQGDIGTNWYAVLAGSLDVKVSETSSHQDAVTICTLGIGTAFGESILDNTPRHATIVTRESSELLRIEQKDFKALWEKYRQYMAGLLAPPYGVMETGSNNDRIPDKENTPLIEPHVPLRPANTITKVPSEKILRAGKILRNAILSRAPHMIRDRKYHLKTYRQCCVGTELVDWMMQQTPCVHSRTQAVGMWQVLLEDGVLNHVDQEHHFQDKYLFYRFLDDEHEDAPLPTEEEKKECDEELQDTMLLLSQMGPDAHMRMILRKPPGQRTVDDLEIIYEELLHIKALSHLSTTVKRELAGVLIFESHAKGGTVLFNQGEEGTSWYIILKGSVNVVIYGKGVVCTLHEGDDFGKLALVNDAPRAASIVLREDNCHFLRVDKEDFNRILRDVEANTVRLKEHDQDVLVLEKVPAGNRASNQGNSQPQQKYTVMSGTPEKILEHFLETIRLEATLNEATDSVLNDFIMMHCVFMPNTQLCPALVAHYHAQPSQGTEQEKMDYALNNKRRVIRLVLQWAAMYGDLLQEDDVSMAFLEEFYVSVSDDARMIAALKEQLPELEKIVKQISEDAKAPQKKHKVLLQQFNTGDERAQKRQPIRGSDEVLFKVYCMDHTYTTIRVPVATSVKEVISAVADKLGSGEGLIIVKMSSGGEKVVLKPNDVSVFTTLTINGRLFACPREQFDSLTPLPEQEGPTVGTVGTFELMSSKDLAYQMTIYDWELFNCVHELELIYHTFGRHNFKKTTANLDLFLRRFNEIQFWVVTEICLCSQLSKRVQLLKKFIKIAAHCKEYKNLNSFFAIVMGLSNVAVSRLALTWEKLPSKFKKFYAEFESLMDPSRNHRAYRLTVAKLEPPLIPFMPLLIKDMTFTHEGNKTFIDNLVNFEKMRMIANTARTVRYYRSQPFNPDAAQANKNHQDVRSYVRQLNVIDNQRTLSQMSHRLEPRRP
Experiment [3] has the same target. The experiment is described as follows: Confirmatory qHTS for antagonist of cAMP-regulated guanine nucleotide exchange factor 4 (EPAC2) (AID 1645885). For activity change, negative = inhibition: % is set by controls: 0 for no effect and ±100 for the full control effect. Note: nearly all actives have a fitted effect of over 25% in size. Note: potency is the fitted concentration of half-maximal effect.
Experiment [4] deals with Rap guanine nucleotide exchange factor 3 (Homo sapiens) (UniProt O95398). The experiment is described as follows: Counterscreen qHTS for antagonist of cAMP-regulated guanine nucleotide exchange factor 3 (EPAC1) (AID 1645888).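 Note: fluorescence loss as bound BODIPY-GDP is released from Rap1B; % of control where 0% means no effect.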 An outline of the steps:
(§1)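 Measured: fluorescence of BODIPY-GDP bound to Rap1B, which falls as exchange proceeds. Conditions include 50 uM competing GDP, 5 and 30 min reads, and a later cAMP challenge for antagonist detection.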

Experiment [5] shares this target. The experiment is described as follows: Counterscreen qHTS for agonist of cAMP-regulated guanine nucleotide exchange factor 3 (EPAC1) (AID 1645889). For activation: % of control where 0% means no effect. Note: nearly all actives have a fitted effect of over 40% in size. Note: potency is the fitted concentration of half-maximal effect. An outline of the steps: as §1

This note sets out measurements from PubChem BioAssay (NCATS).

Results filed as inconclusive are left out. Unmarked numbers belong to inactive results. Activity calls are given as the source filed them. Calls come from the whole dose curve; as a rule, active = well fitted curve in the direction sought with a large enough effect; inconclusive = small, poorly fitted or top-dose-only effect, or another doubt; inactive = no such curve, though single readings can be large; an effect the other way counts as inactive or inconclusive.

Chain of Rap guanine nucleotide exchange factor 3 (Homo sapiens) (O95398 whole entry, looked up): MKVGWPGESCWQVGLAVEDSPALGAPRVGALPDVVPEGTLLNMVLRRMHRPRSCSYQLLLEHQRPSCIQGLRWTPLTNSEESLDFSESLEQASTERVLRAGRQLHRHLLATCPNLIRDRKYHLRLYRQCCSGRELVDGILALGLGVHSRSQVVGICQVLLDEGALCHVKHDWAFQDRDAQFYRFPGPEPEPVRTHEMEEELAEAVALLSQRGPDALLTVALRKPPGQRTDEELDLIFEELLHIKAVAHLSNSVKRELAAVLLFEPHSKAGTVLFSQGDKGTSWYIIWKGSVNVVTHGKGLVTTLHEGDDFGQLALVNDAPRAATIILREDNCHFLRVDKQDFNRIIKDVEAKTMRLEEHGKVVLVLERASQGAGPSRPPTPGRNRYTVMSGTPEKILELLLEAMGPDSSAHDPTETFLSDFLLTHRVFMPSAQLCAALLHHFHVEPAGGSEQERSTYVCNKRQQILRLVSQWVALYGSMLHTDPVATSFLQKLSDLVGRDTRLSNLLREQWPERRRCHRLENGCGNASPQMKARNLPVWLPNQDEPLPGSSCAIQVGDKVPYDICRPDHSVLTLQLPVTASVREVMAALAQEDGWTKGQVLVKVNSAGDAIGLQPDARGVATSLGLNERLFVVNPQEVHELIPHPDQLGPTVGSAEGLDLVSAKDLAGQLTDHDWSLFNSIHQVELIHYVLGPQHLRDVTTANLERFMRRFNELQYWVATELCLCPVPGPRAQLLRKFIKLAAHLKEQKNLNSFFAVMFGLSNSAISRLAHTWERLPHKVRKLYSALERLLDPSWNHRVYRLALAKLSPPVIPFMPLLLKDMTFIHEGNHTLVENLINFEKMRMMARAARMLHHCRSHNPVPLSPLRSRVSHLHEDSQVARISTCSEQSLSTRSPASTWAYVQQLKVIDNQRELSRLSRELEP

In the case of `CC(Oc1ccc(Cl)cc1Cl)C(=O)NC1=NN(c2ccccc2)C(=O)C1` (stereo not given), the Potency result in experiment [1], in experiment [2], in experiment [3], in experiment [4] and in experiment [5] was “inactive” in each case.

For `CCC(=O)N(CCC1(c2ccccc2OC)CCOC(C(C)C)C1)Cc1ccco1` (stereo not given), the Potency entry in experiment [1] and in experiment [3] was “inactive” each time. Also, the activation in experiment [2] was -0.808% [at 17.1 µM, percent relative to cAMP agonist control]; in experiment [5], 10.9% [at 30.8 µM]. The activity change, negative = inhibition in experiment [4] is -14.7% [at 30.8 µM].

Regarding `O=C(O)c1ccc(N/N=C/c2cn(Cc3ccccc3F)c3ccccc23)cc1`, the Potency result in experiment [1], in experiment [2], in experiment [3], in experiment [4] and in experiment [5] was “inactive” throughout.

`COC(=O)c1ccccc1NC(=O)Cn1nc(C(F)(F)F)c2c1CCCC2`: the Potency result in experiment [1], in experiment [2], in experiment [4] and in experiment [5] was “inactive” throughout. Moreover, in experiment [3], the outcome was “inactive [at 12.7 µM]”.

Turning to `CCOc1cccc(-c2c(C(=O)N/N=C/c3cccs3)nnn2-c2nonc2N)c1`, the Potency entry in experiment [1] and in experiment [3] was “inactive” each time. The activation in experiment [2] was 2.81% [at 17.1 µM, percent relative to cAMP agonist control]. Moreover, in experiment [4], the activity change, negative = inhibition is 15% [at 30.8 µM]. The Potency in experiment [5] was 10 µM (active).

For the compound `Cc1ccc2oc(=O)n(Cc3ccccc3OC(C)C)c2c1`, the Potency result in experiment [1], in experiment [2], in experiment [4] and in experiment [5] was “inactive” each time. In experiment [3], the Potency is 7.57 µM (active).

Turning to `COc1ccccc1NC(=O)CSc1sc2c(O)cc(=O)[nH]c2c1C#N`, the Potency entry in experiment [1] and in experiment [3] was “inactive” in each case. The activation in experiment [2] was 3.66% [at 17.1 µM, percent relative to cAMP agonist control]; in experiment [5], 12.5% [at 30.8 µM]. Further, the activity change, negative = inhibition in experiment [4] is 0.384% [at 30.8 µM].

Turning to `Cc1ccc(NC(=O)CN2C(=O)S/C(=C/c3ccc(O)c([N+](=O)[O-])c3)C2=O)cc1C`, the Potency entry in experiment [1], in experiment [2], in experiment [3], in experiment [4] and in experiment [5] was “inactive” throughout.

With `CC(/C=C1\SC(=S)N(CCC(=O)Nc2cccc(C(=O)O)c2)C1=O)=C\c1ccccc1`, the Potency result in experiment [1] and in experiment [3] was “inactive” throughout. Moreover, the activation in experiment [2] is 9.03% [at 17.1 µM, percent relative to cAMP agonist control]; in experiment [5], 16.2% [at 30.8 µM]. Moreover, in experiment [4], the activity change, negative = inhibition was 19.7% [at 30.8 µM].

In the case of `Cc1cc(Cl)ccc1OCCCC(=O)OCC(=O)c1c(N)n(C)c(=O)n(C)c1=O`, the Potency result in experiment [1] and in experiment [3] was “inactive” throughout. The activation was 11.9% [at 17.1 µM, percent relative to cAMP agonist control] in experiment [2] and 27.4% [at 30.8 µM] in experiment [5]. The activity change, negative = inhibition in experiment [4] is -16.7% [at 30.8 µM].

Turning to `COc1ccccc1Cc1c(-c2ccco2)nc2c(C)cc(Br)cn12`, the Potency result in experiment [1] and in experiment [3] was “inactive” in each case. Further, the activation in experiment [2] was 7.54% [at 17.1 µM, percent relative to cAMP agonist control]; in experiment [5] it was 13.2% [at 30.8 µM]. In addition, in experiment [4], the activity change, negative = inhibition was -14.6% [at 30.8 µM].

For the compound `CCOc1ccc(C=NNc2ccc(S(=O)(=O)Nc3ccccc3C(=O)O)cc2[N+](=O)[O-])cc1`, the Potency entry in experiment [1] and in experiment [3] was “inactive” each time. In addition, the activation in experiment [2] was -0.564% [at 17.1 µM, percent relative to cAMP agonist control]; in experiment [5], 21.3% [at 30.8 µM]. Further, the activity change, negative = inhibition in experiment [4] was 6.79% [at 30.8 µM].

For the compound `COc1cc2c(c(OC)c1OC)-c1c(cc(OC)c(OC)c1OC)C[C@H](C)[C@H](C)C2`, the Potency result in experiment [1] and in experiment [3] was “inactive” each time. In addition, the activation in experiment [2] was 7.13% [at 17.1 µM, percent relative to cAMP agonist control]; in experiment [5] it was 23.6% [at 30.8 µM]. For the same compound, in experiment [4], the activity change, negative = inhibition was -11.3% [at 30.8 µM].

As to `CCOC(=O)N(C)c1c(CC)nc2c(OCc3ccc(C(F)(F)F)cc3)cccn12`, the Potency result in experiment [1], in experiment [2], in experiment [3], in experiment [4] and in experiment [5] was “inactive” each time.

Turning to `CCOC(=O)C1=C(C)N=c2s/c(=C/c3cccc([N+](=O)[O-])c3O)c(=O)n2C1c1ccccc1` (stereo not given), the Potency entry in experiment [1], in experiment [2], in experiment [3], in experiment [4] and in experiment [5] was “inactive” in each case.

Consider `CC(C)(C)c1ccc(Cn2nnc3c(=O)[nH]c(C4CCN(C(=O)Cc5cccs5)CC4)nc32)cc1`, for which the Potency entry in experiment [1], in experiment [2], in experiment [3], in experiment [4] and in experiment [5] was “inactive” throughout.

On to `Cc1nn(-c2ccccc2)c(C)c1-c1cc(C(=O)N/N=C/c2ccc(O)cc2)[nH]n1`, for which the Potency result in experiment [1] and in experiment [3] was “inactive” each time. In addition, the activation in experiment [2] is -7.34% [at 17.1 µM, percent relative to cAMP agonist control]; in experiment [5] it was 9.11% [at 30.8 µM]. Moreover, in experiment [4], the activity change, negative = inhibition was -7.56% [at 30.8 µM].

Take `CCOc1cccc(C(=O)Nc2ccc3oc(Cc4ccc(Cl)cc4)nc3c2)c1`: the Potency result in experiment [1] and in experiment [3] was “inactive” each time. For the same compound, the activation in experiment [2] is 0% [at 17.1 µM, percent relative to cAMP agonist control]; in experiment [5], 18.7% [at 30.8 µM]. In addition, in experiment [4], the activity change, negative = inhibition is -8.02% [at 30.8 µM].

`Cc1nn(C(=O)c2ccco2)c(C)c1Sc1ccccc1`: the Potency result in experiment [1], in experiment [2], in experiment [4] and in experiment [5] was “inactive” in each case. In experiment [3], the Potency was 10.7 µM (active).

For `CC(=O)Nc1ccc(S(=O)(=O)/N=C2/NC(=O)/C(=C\c3ccco3)S2)cc1`, the Potency entry in experiment [1], in experiment [2], in experiment [4] and in experiment [5] was “inactive” throughout. The Potency in experiment [3] is 84.9 µM (active).
